# Results taken from PubChem BioAssay (Tox21).
# Unmarked numbers belong to inactive results. Results filed as inconclusive are left out. Where a call stands in place of a potency, no number is given. The source made the active and inactive calls. Calls come from the whole dose curve; as a rule, active = well fitted curve in the direction sought with a large enough effect in the repeat runs; inconclusive = weak or mixed curves; inactive = no such curve, though single readings can be large; an effect the other way counts as inactive or inconclusive.
# Assays:
# [1] = Human pregnane X receptor (PXR) small molecule agonists, qHTS cell viability counter screen (AID 1346977); note: nearly all actives have a fitted effect of over 50% in size
# Outline: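 Tox21 qHTS format; PXR-Luc HepG2, 2,000/well, charcoal-stripped FBS 5%. Cpd exposure 24hr. Read: CellTiter-Fluor fluorescence, multiplexed with luciferase.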
# [2] = Caspase-3/7 induction in HepG2 cells by small molecules, qHTS assay (AID 1346978); note: nearly all actives have a fitted effect of over 15% in size
# Outline: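 Wild-type HepG2 cells, 2,000/well, settled 5 hr at 37 C and 5% CO2, then compound-treated for 17 hr; caspase-3/7 activity read by luminescent Caspase-Glo 3/7 after 30 min at room temperature.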
# [3] = Caspase-3/7 induction in CHO-K1 cells by small molecules, qHTS cell viability counter screen (AID 1346979); note: nearly all actives have a fitted effect of over 35% in size
# Outline: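 CellTiter-Fluor viability check, qHTS format: wild-type CHO-K1, 16hr compound treatment, 1hr reagent incubation, fluorescence read.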
# [4] = Caspase-3/7 induction in HepG2 cells by small molecules, qHTS cell viability counter screen (AID 1346981); note: series mostly up to about 92 µM; nearly all actives have a fitted effect of over 30% in size
# Outline: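 Wild-type HepG2 cells (2,000/well) were allowed to settle for 5 hr at 37 C, 5% CO2, then dosed with compounds in DMSO by pin transfer. After 16 hr at 37 C, CellTiter-Fluor was added and fluorescence read 1 hr later.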
# [5] = target: Nuclear receptor subfamily 1 group I member 2 (Homo sapiens) (UniProt O75469); experiment: Human pregnane X receptor (PXR) small molecule agonists, qHTS assay (AID 1346982); note: nearly all actives have a fitted effect of over 35% in size
# Sequence of Nuclear receptor subfamily 1 group I member 2 (Homo sapiens) (O75469 whole entry, looked up): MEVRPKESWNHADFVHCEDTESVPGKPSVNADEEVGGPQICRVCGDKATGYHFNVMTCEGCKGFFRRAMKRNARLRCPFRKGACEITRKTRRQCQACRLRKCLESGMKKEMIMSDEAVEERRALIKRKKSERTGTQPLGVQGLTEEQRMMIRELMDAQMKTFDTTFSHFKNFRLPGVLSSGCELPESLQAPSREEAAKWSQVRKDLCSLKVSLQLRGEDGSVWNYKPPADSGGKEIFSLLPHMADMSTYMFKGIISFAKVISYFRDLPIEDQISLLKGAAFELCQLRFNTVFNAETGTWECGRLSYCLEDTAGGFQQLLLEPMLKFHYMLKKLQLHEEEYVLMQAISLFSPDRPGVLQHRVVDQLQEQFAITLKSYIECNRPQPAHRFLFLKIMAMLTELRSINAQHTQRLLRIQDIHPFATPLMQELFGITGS
# Outline: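 PXR-Luc HepG2 cells (CYP3A4 promoter-driven luciferase) were seeded in medium with 5% charcoal-stripped FBS, left 5 hr at 37 C, then exposed to compounds in DMSO for 24 hr. Luminescence was read after ONE-Glo addition.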
# [6] = target: Nuclear receptor subfamily 1 group I member 2 (Rattus norvegicus) (UniProt Q9R1A7); experiment: Rat pregnane X receptor (rPXR) activation by small molecules, qHTS assay (AID 1346983); settings: rPXR luciferase reporter cells, One-Glo luminescence, 24 h; active compounds read high; note: nearly all actives have a fitted effect of over 20% in size
# Sequence of Nuclear receptor subfamily 1 group I member 2 (Rattus norvegicus) (Q9R1A7 whole entry, looked up): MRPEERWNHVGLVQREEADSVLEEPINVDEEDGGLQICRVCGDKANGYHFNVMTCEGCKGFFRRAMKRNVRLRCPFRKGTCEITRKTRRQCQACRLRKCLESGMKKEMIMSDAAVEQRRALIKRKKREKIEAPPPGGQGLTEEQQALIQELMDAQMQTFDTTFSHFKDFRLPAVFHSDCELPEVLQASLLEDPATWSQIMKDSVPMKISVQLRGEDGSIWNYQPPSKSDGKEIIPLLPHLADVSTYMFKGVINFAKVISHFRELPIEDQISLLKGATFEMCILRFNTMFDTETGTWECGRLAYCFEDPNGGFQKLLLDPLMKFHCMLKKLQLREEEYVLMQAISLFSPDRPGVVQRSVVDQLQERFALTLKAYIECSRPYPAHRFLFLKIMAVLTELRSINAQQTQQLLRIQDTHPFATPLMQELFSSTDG
# Outline: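 Cell-based rPXR activation assay: rPXR cells, 2,000 per well, rested 5hr at 37 C, then exposed to compounds in DMSO for 24 hr at 37 C. Luciferase activity read by One-Glo luminescence after 30 min at room temperature.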
# [7] = target: Nuclear receptor subfamily 1 group I member 2 (Homo sapiens) (UniProt O75469); experiment: CYP3A4 induction through human pregnane X receptor (PXR) by small molecules, qHTS assay (AID 1346984); note: nearly all actives have a fitted effect of over 40% in size
# Outline: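 DPX-2 cells (HepG2 co-transfected with PXR and CYP3A4 promoter-luciferase) treated with compounds 24 h at 37C; luciferin-IPA CYP3A4 substrate 3uM final added for 3 h, then One-Glo; luminescence read. qHTS format.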
# [8] = target: Nuclear receptor subfamily 1 group I member 2 (Homo sapiens) (UniProt O75469); experiment: Human pregnane X receptor (PXR) activation by small molecules, qHTS assay (AID 1346985); note: nearly all actives have a fitted effect of over 40% in size
# Outline: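 DPX-2 cells (HepG2 co-transfected with a PXR response element and a CYP3A4-promoter luciferase construct) were seeded at 2,000 per well, rested 5 hr at 37C, then exposed to DMSO-dissolved compounds for 24 hr. Activation was read as luciferase luminescence.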
# [9] = target: Cytochrome P450 2C19 (Homo sapiens) (UniProt P33261); experiment: Cytochrome P450 Family 2 Subfamily C Member 19 (CYP2C19) small molecule antagonists: luciferase reporter qHTS assay (AID 1671197); note: nearly all actives have a fitted effect of over 65% in size; note: potency is the fitted concentration of half-maximal effect; for activity change, negative = inhibition: series mostly up to about 120 µM
# Sequence of Cytochrome P450 2C19 (Homo sapiens) (P33261 whole entry, looked up): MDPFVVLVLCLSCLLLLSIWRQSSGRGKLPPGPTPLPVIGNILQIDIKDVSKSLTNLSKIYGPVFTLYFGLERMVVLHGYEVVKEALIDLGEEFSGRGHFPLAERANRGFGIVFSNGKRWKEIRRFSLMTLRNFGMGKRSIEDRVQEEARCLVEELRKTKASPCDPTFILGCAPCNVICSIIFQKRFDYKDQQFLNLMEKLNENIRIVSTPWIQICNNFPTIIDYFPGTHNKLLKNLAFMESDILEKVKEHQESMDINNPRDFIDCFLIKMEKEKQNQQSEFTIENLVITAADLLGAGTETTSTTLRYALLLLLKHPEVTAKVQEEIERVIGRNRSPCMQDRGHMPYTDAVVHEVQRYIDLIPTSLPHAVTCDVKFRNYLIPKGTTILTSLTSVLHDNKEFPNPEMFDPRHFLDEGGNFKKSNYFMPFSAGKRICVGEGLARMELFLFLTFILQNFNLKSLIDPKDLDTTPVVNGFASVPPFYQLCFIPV
# Outline: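 P450-Glo CYP2C19 screening system; proluciferin substrate; DMSO compound stocks; 10 min RT preincubation; NADPH regeneration, 1 h at 37C; luciferin detection reagent, 20 min RT; luminescence as RLU.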
# [10] = target: Cytochrome P450 1A2 (Homo sapiens) (UniProt P05177); experiment: Cytochrome P450 Family 1 Subfamily A Member 2 (CYP1A2) small molecule antagonists: luciferase reporter qHTS assay (AID 1671199); note: nearly all actives have a fitted effect of over 50% in size; note: potency is the fitted concentration of half-maximal effect; for activity change, negative = inhibition: series mostly up to about 120 µM
# Sequence of Cytochrome P450 1A2 (Homo sapiens) (P05177 whole entry, looked up): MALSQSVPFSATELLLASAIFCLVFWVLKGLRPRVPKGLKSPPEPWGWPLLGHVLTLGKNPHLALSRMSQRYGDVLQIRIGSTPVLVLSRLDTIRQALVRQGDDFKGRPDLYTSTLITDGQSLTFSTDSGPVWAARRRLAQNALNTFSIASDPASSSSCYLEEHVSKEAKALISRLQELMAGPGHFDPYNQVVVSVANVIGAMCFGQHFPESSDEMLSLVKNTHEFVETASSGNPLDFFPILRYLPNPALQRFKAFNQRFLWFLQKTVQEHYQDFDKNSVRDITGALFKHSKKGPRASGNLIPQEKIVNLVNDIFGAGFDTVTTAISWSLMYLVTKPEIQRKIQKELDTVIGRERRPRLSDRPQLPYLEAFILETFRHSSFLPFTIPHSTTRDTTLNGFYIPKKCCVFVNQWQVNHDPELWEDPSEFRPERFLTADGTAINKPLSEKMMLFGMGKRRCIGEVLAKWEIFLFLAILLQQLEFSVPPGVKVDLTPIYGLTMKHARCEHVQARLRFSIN
# Outline: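 Human CYP1A2 activity measured with a P450-Glo proluciferin substrate; compounds in DMSO preincubated 10 min at room temperature with enzyme-substrate mix, then NADPH regeneration system added for 1 h. Luciferin detection reagent, 20 min, luminescence read.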
# [11] = target: Voltage-gated inwardly rectifying potassium channel KCNH2 (Homo sapiens) (UniProt Q12809); experiment: Human Ether-a-go-go-Related Gene (hERG) channel small molecule antagonists: fluorescence cell-based qHTS assay (AID 1671200);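 note: hERG-expressing U2OS cells given a thallium stimulus after FluxOR II dye loading; series mostly up to about 77 µM; nearly all actives have a fitted effect of over 50% in size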
# Sequence of Voltage-gated inwardly rectifying potassium channel KCNH2 (Homo sapiens) (Q12809 whole entry, looked up): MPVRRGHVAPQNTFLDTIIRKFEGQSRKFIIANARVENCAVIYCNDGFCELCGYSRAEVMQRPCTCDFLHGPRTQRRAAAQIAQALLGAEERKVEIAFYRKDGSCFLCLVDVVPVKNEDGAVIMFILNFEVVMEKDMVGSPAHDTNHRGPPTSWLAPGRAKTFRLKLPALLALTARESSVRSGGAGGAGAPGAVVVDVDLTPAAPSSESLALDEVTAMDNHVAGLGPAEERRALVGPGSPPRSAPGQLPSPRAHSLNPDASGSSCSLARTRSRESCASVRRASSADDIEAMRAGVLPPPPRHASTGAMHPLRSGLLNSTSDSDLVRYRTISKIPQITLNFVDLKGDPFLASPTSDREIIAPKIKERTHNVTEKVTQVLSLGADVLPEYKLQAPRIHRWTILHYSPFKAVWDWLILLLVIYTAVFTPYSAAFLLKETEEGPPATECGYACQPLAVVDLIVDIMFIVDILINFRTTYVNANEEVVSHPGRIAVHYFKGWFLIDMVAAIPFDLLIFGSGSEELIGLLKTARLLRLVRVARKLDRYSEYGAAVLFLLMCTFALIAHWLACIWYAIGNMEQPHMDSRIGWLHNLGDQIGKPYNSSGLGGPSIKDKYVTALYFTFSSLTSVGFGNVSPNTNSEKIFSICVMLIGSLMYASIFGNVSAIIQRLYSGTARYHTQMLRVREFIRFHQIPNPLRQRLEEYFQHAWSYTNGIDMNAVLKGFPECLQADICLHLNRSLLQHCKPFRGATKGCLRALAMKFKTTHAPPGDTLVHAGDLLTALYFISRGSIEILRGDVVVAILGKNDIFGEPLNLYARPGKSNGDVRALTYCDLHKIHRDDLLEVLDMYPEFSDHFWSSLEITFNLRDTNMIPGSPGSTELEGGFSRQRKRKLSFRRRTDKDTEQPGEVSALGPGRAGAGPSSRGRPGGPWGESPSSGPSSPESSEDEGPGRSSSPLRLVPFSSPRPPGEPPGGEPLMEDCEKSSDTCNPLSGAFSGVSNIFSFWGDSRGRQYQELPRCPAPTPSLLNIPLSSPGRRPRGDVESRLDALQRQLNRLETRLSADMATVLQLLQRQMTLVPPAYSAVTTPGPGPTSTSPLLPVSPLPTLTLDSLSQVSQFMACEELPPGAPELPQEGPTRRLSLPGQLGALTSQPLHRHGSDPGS
# Outline: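 Kinetic two-minute fluorescence traces, sampled at 1 s, were collected following thallium stimulus of U2OS cells (1000 per well) that had been cultured overnight at 37 C and loaded with FluxOR II.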
# [12] = target: Cytochrome P450 3A4 (Homo sapiens) (UniProt P08684); experiment: Cytochrome P450 Family 3 Subfamily A Member 4 (CYP3A4) small molecule antagonists: luciferase reporter qHTS assay (AID 1671201); note: nearly all actives have a fitted effect of over 50% in size; note: potency is the fitted concentration of half-maximal effect; for activity change, negative = inhibition: series mostly up to about 120 µM
# Sequence of Cytochrome P450 3A4 (Homo sapiens) (P08684 whole entry, looked up): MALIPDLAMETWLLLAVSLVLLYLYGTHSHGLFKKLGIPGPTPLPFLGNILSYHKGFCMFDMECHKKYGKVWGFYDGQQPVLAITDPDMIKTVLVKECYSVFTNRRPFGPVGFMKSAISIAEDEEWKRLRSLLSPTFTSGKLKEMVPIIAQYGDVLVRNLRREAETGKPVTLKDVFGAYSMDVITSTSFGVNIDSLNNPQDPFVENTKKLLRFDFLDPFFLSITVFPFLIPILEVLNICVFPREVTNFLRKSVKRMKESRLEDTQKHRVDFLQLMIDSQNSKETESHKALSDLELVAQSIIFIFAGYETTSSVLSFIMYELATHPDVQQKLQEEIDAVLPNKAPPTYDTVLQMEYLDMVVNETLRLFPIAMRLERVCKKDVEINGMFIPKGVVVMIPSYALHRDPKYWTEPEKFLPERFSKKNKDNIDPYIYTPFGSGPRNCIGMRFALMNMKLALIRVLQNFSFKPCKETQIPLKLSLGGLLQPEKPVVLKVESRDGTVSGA
# Outline: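 Proluciferin-to-luciferin conversion by CYP3A4, NADPH-regenerated, 1 h RT; luminescence read as RLU. Ketoconazole as control.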
# [13] = target: Cytochrome P450 2D6 (Homo sapiens) (UniProt P10635); experiment: Cytochrome P450 Family 2 Subfamily D Member 6 (CYP2D6) small molecule antagonists: luciferase reporter qHTS assay (AID 1671196); note: nearly all actives have a fitted effect of over 50% in size; note: potency is the fitted concentration of half-maximal effect; for activity change, negative = inhibition: series mostly up to about 120 µM
# Sequence of Cytochrome P450 2D6 (Homo sapiens) (P10635 whole entry, looked up): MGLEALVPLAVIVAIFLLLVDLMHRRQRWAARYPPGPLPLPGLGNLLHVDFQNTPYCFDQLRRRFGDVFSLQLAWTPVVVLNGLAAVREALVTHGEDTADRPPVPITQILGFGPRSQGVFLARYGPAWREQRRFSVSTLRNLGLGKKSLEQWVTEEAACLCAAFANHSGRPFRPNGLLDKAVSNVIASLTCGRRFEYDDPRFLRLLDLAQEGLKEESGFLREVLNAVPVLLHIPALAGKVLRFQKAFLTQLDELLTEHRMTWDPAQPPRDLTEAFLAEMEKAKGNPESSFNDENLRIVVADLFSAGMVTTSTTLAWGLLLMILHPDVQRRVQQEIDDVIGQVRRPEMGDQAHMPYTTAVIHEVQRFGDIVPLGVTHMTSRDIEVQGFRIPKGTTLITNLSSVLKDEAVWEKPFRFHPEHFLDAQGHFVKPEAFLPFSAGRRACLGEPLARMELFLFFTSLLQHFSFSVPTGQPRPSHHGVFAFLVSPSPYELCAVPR
# Outline: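 CYP2D6 enzyme–substrate mix was held with compound for 10 min at room temperature, then NADPH regeneration solution was added and the reaction ran 1 h at room temperature. Luciferin product was detected by luminescence after 20 min with detection reagent.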
# [14] = target: Cytochrome P450 2C9 (Homo sapiens) (UniProt P11712); experiment: Cytochrome P450 Family 2 Subfamily C Member 9 (CYP2C9) small molecule antagonists: luciferase reporter qHTS assay (AID 1671198); note: nearly all actives have a fitted effect of over 50% in size; note: potency is the fitted concentration of half-maximal effect; for activity change, negative = inhibition: series mostly up to about 120 µM
# Sequence of Cytochrome P450 2C9 (Homo sapiens) (P11712 whole entry, looked up): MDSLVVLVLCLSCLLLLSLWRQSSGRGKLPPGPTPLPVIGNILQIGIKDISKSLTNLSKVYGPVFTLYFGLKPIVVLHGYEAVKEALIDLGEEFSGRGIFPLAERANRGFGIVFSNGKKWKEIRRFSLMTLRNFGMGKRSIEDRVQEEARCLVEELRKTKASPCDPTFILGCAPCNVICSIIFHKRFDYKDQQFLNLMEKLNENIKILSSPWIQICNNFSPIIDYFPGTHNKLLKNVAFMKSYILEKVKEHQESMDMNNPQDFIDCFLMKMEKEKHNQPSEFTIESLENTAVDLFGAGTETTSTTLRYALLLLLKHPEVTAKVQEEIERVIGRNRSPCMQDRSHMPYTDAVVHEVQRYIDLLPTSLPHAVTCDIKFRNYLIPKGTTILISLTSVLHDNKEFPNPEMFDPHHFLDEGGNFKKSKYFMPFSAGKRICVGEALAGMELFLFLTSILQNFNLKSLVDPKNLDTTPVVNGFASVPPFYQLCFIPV
# Outline: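 P450-Glo proluciferin substrate with CYP2C9 enzyme; 10 min RT preincubation, then NADPH regeneration 1 h at 37C; luciferin detection reagent 20 min RT, luminescence in relative luminescence units.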
# [15] = Caspase-3/7 induction in CHO-K1 cells by small molecules, qHTS assay (AID 1346980); note: nearly all actives have a fitted effect of over 15% in size
# Outline: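 Wild-type CHO-K1 cells exposed to compounds for 17hr at 37 C, 5% CO2. Caspase-3/7 activity then measured by Caspase-Glo 3/7 luminescence after 30min at room temperature.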
smiles,measurement,setting,value
C[C@@H](O)[C@H](N)C(=O)O,"activity change, negative = cytotoxicity",[1],14% [at 19 µM]
same,caspase activation,[2],-1.24% [at 19 µM]
same,"activity change, negative = cytotoxicity",[3],-0.658% [at 19 µM]
same,"activity change, negative = cytotoxicity",[4],-2.32% [at 19 µM]
same,activation,[5],-12.7% [at 19 µM]
same,max activation,[6],-1.79%
same,Potency,[7],inactive
same,Potency,[8],inactive
same,"activity change, negative = inhibition",[9],6.88% [at 23.6 µM]
same,"activity change, negative = inhibition",[10],12.2% [at 23.6 µM]
same,"activity change, negative = inhibition",[11],1.94% [at 15.8 µM]
same,"activity change, negative = inhibition",[12],16.7% [at 23.6 µM]
O=C(/C=C/c1ccccc1)OC/C=C/c1ccccc1,Potency,[1],inactive
same,Potency,[2],inactive
same,Potency,[3],inactive
same,Potency,[4],inactive
same,Potency,[13],inactive
same,Potency,[9],35.6 µM (active)
same,Potency,[14],31.7 µM (active)
same,Potency,[10],28.3 µM (active)
same,Potency,[12],inactive
Nc1cc(Cl)c(O)c(Cl)c1,Potency,[1],inactive
same,Potency,[2],inactive
same,Potency,[15],inactive
same,Potency,[4],inactive
same,Potency,[13],15.9 µM (active)
same,Potency,[9],20 µM (active)
same,Potency,[14],28.3 µM (active)
same,Potency,[10],39.9 µM (active)
same,Potency,[11],inactive
same,Potency,[12],8.94 µM (active)
COc1cccc(OC)c1C(=O)O,Potency,[1],inactive
same,Potency,[2],inactive
same,Potency,[3],inactive
same,Potency,[4],inactive
same,Potency,[5],inactive
same,Potency,[13],inactive
same,Potency,[9],inactive
same,Potency,[14],inactive
same,Potency,[11],inactive
same,Potency,[12],inactive
